The text below walks through data of PubChem BioAssay AID1259313 (Sanford-Burnham Center for Chemical Genomics, 2017).

About 8,500 (2.5%) of roughly 340,000 compounds were called active. Only a selection was taken, and actives are over-represented in it overall. A number with no mark means an inactive call.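 Rule for the calls: active = melting temperature shift of at least 10% of the positive control shift, at one fixed dose; inactive = the rest.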

This assay concerns Glutamate receptor ionotropic, NMDA 3A (GRIN3A) ligand-binding domain. The assay can be described thus: NR3A LBD thermal stabilization by compounds – biophysical, differential scanning fluorimetry, uHTS, primary screen (AID 1259313). Particulars: at 25 µM, hits give high values, 0% = protein alone, 100% = glycine-bound protein. On the technique in general: Differential scanning fluorimetry follows unfolding on heating by fluorescence.
For the molecule `CN(C)C=NC(=O)c1cccn1-c1ncc(C(F)(F)F)cc1Cl`, the Tm shift relative to glycine control was -1.59%. Take `COc1ccc(Br)cc1C(=O)Nc1cccc(C)c1C`: the Tm shift relative to glycine control was -2.13%.

Take `Cc1nc2ccccc2c(=O)n1NC(=O)c1ccc(Cl)c([N+](=O)[O-])c1`: the Tm shift relative to glycine control was 0.49%. The figure for `O=C(Nc1ccc(Cl)cc1)Nc1ccc(C(=O)N2CCOCC2)cc1` is 2.25%.

Consider `COc1ccc(NC(=O)CN(C)C(=O)/C=C/c2cn(Cc3ccccc3)nc2-c2cccnc2)cc1`, for which the Tm shift relative to glycine control is -0.36%. The value for `O=C1C2N=NN(CC(=O)N3N=C(c4cccc5ccccc45)CC3c3ccccc3)C2C(=O)N1c1ccccc1` (stereo unspecified) was -0.6%. Take `COc1ccccc1C(=O)OCC(=O)NCCNC(=O)COC(=O)c1ccccc1OC`: the Tm shift relative to glycine control was -2.11%. Regarding `Cc1ccccc1N1CC(C(=O)Nc2ccc(S(=O)(=O)N3CCCC3)cc2)CC1=O` (stereo unspecified), the Tm shift relative to glycine control was -1.31%. For the molecule `CCOC(=O)N1CCN(CC(=O)c2ccc3c(c2)CCN3)CC1`, the Tm shift relative to glycine control was -1.56%. As for `COc1ccc(NS(=O)(=O)c2ccc(NC(=O)c3ccc(N(C)S(C)(=O)=O)cc3)cc2)cc1`, the Tm shift relative to glycine control is -0.38%. As to `Cc1ccc(C2(C)NC(=O)N(CC(=O)Nc3ccccc3C(=O)N3CCCCC3)C2=O)cc1` (stereo unspecified), the Tm shift relative to glycine control was -1.86%. As to `COc1ccc(CCNC(=O)COC(=O)Cc2cccc(F)c2)cc1`, the Tm shift relative to glycine control was 15.5% (active). On to `Cc1c(NS(=O)(=O)c2cccc(C(=O)Nc3ccc(SC(F)F)cc3)c2)c(=O)n(-c2ccccc2)n1C`, for which the Tm shift relative to glycine control is -4.82%. For `CN(C(=O)Cn1nnc(-c2ccc(F)cc2)n1)C1CCS(=O)(=O)C1` (stereo unspecified), the Tm shift relative to glycine control is 0.08%. On to `CC1CC1C(=O)OCC(=O)c1c(N)n(C)c(=O)n(C)c1=O` (stereo unspecified), for which the Tm shift relative to glycine control is -0.75%. With `O=[N+]([O-])c1ccc(N/N=C/c2ccccc2)cc1`, the Tm shift relative to glycine control is 29.2% (active). As to `COc1ccc2oc(C(=O)NCc3ccco3)c(C)c2c1`, the Tm shift relative to glycine control is 0.95%. Regarding `CN(CCc1ccccn1)C1CCCN(S(=O)(=O)c2ccccc2Cl)C1` (stereo unspecified), the Tm shift relative to glycine control is -1.11%. For the molecule `O=C(O)C1CCN1C1CCCCC1` (stereo unspecified), the Tm shift relative to glycine control is -1.21%. Regarding `Cc1ccc(S(=O)(=O)N(C)c2ccc(OCC(=O)OCC(=O)N(CC#N)c3ccccc3)cc2)cc1`, the Tm shift relative to glycine control is 2.35%. The value for `O=C(CSc1ccc([N+](=O)[O-])cn1)Nc1ccc(N2CCOCC2)cc1` was 0.67%; that for `CCN(CC)c1ccc(C(=O)NNC(=O)CCc2nc3ccccc3c(=O)[nH]2)cc1` was -0.56%; that for `Cc1c(C(=O)Nc2cccc(Cl)c2)cn2c(nc3ccccc32)c1C#N` was 24.6% (active). Consider `Cc1ccc(CNC(=O)CC2Sc3ccccc3NC2=O)cc1` (stereo unspecified), for which the Tm shift relative to glycine control is -1.5%. For `Cc1ccc(CNC(=O)CCNS(=O)(=O)c2ccc(Br)s2)cc1`, the Tm shift relative to glycine control was 0.52%. As to `COC(=O)N/N=C/c1cn(CCCOc2ccc(C)cc2)c2ccccc12`, the Tm shift relative to glycine control is 12.8% (active). Consider `COc1ccc2nc(Nc3nc(-c4ccncc4)cs3)sc2c1`, for which the Tm shift relative to glycine control is 23.1% (active).

Consider `CSc1nc(N(C)NC(=O)c2cccc(C)c2)c2ccccc2n1`, for which the Tm shift relative to glycine control was 3.17%. On to `COc1ccc(NC(=O)c2cc(-c3cc(OC)c(OC)c(OC)c3)nc3ccccc23)c(OC)c1`, for which the Tm shift relative to glycine control was 1.42%. `Cc1ccc(Oc2nc3ccccc3n3c(C)nnc23)cc1`: the Tm shift relative to glycine control was 12.7% (active). For `CC(C)NC(=O)C(=O)NCCCOC(C)C`, the Tm shift relative to glycine control was 18.7% (active). Turning to `CCOC(=O)C1(Cc2cccc(OC)c2)CCCN(S(=O)(=O)c2cccnc2)C1` (stereo unspecified), the Tm shift relative to glycine control is 0.32%. As for `CC(C)(C)c1ccc(/C=C/C(=O)NCCCn2ccnc2)cc1`, the Tm shift relative to glycine control is -0.74%. As to `O=C(N[C@@H](Cc1c[nH]c2ccccc12)C(=O)O)OCC1c2ccccc2-c2ccccc21`, the Tm shift relative to glycine control was 19.5% (active). Take `CSc1ncccc1C(=O)Nc1ccc(C)cn1`: the Tm shift relative to glycine control is 0.09%.

Consider `CCOC(=O)C[C@H]1c2ccc(C(F)(F)F)cc2S(=O)(=O)N1c1ccccc1`, for which the Tm shift relative to glycine control is -5.05%. Regarding `CC(C)CN(C(=O)CN1CCN(S(=O)(=O)c2ccccc2)CC1)c1c(N)n(CC(C)C)c(=O)[nH]c1=O`, the Tm shift relative to glycine control was -2.36%. `CC(NC(=O)c1cc(=O)[nH]c2ccccc12)c1ccc(F)cc1F` (stereo unspecified): the Tm shift relative to glycine control was -1.44%.

In the case of `NS(=O)(=O)c1ccc(CCNC(=S)Nc2ccc(S(N)(=O)=O)cc2)cc1`, the Tm shift relative to glycine control was 0.88%. Turning to `O=C(NCCc1ccccc1)C(=O)NCC1OCCN1S(=O)(=O)c1cccs1` (stereo unspecified), the Tm shift relative to glycine control was 5.49%. As to `CCOC(=O)C1Nc2ccc(C(F)(F)F)cc2C2C=CCC12` (stereo unspecified), the Tm shift relative to glycine control was 52.4% (active). For the molecule `Cc1ccc(C2=NN(C)c3nc4ccccc4n3C2)cc1`, the Tm shift relative to glycine control was -0.88%. The value for `O=C(CSC1=NCCS1)Nc1nc(-c2ccccc2)cs1` was -5.63%; that for `O=C(Cn1c2[n+](c3ccc(C(F)(F)F)cc31)CCCCC2)Nc1c(F)cccc1F` was -0.45%. Regarding `Cc1nc(NC(=O)c2ccc3c(c2)OCCO3)ccc1Br`, the Tm shift relative to glycine control was 11.1% (active).

`COc1ccc(S(=O)(=O)Nc2ccc(O)c(Sc3nc4ccccc4s3)c2)cc1`: the Tm shift relative to glycine control is 11.6% (active).
